SMN2 splice enh: SMN2 splice variant enhancement. HEK293 SMN2-luciferase splicing reporter, luminescence, 30-36 h. Potency, µM (top dose mostly 46.1 µM), usual class: activators. actives 2.8% (n = 210,000); further: nearly all actives have a fitted effect of over 55% in size
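qHTS luciferase splicing reporter: luminescence rises when SMN2 exon 7 is included in transfected HEK293 cells. Compound exposure lasted 30-36 h at 37C, with 4.5 mM final sodium butyrate as control, followed by a ONE-Glo read.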
FLuc counter: inhibits or activates purified firefly luciferase, miR-21 counter-screen; P08659; purified FLuc, Km substrates, luminescence inhibition; Potency, µM (highest dose often 57.5 µM), actives largely listed as inhibitors; actives 6.9% (n = 360,000); AID 588342; further: nearly all actives have a fitted effect of over 55% in size
Target sequence (P08659 whole entry, looked up): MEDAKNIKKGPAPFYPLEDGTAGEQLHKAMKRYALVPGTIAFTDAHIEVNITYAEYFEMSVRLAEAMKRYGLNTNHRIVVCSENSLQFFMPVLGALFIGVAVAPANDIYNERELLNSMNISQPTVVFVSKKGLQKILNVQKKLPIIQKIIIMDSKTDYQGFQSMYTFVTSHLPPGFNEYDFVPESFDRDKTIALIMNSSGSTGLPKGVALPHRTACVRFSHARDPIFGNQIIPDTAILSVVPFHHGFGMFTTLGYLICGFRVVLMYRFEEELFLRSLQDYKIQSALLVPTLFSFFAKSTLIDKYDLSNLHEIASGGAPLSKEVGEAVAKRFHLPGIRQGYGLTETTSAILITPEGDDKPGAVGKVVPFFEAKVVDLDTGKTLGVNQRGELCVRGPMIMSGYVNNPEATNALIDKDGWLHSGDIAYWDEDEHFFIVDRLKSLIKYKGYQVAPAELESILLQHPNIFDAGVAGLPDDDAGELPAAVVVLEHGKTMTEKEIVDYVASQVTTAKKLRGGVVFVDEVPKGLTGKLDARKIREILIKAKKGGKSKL
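Biochemical qHTS of compounds, final roughly 60 µM downward over six points, against 10 nM purified firefly luciferase using Km concentrations of substrates (10 uM D-luciferin, 10 uM ATP) in Tris acetate pH 7.5 buffer; luminescence output.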
KinaseGlo FLuc: counter-screen: inhibitors of Kinase-Glo firefly luciferase. Q27757. Kinase-Glo luciferase, ATP luminescence, 8 min. Potency, µM (series often up to 38.3 µM), usual class: inhibitors. actives 0.28% (n = 200,000). AID 1379; further: nearly all actives have a fitted effect of over 60% in size
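Inhibition of Kinase-Glo luciferase light generation was assessed at 10 uM ATP in pH 7.2 imidazole buffer, with luminescence measured after eight minutes at ambient temperature.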
Rab9 promoter act: activators of Rab9 promoter. Potency, µM (doses to about 9.22 µM), hits mostly activators. actives 2.8% (n = 320,000). Huh7 Rab9 promoter-luciferase reporter, luminescence, 24 h; further: nearly all actives have a fitted effect of over 60% in size
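Quantitative HTS format; Huh7 Rab9-luciferase reporter cells (1500/well) receive compound 2 h post-plating, incubate 24 h at 37 °C, then get luciferase reagent for 10 min before luminescence reading.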
ELG1 genotox: inducers of genotoxicity in HEK293T ELG1-luciferase cells | actives 1.3% (n = 330,000) | HEK293T ELG1-luciferase reporter, luminescence, 16 h | Potency, µM (highest dose often 46 µM), usual class: activators; further: nearly all actives have a fitted effect of over 60% in size
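ELG1-luciferase HEK293T cells, 2,000/well; compound pinned in; 16 hr, 37 °C, 5% CO2; ONE-Glo, 30 min RT; luminescence on CCD imager.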
NPC1 promoter act: activates the NPC1 promoter | Huh7 NPC1 promoter luciferase reporter, 24 h | Potency, µM (top dose mostly 9.22 µM), hits mostly activators | actives 2.4% (n = 320,000) | AID 485313; further: nearly all actives have a fitted effect of over 60% in size
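Quantitative HTS used a cell-based reporter: Huh7 cells stably bearing the NPC1 promoter upstream of luciferase were treated with compounds for 24 h, and promoter activation was read as luminescence.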
Hits are given with their value; . = inactive; ? = inconclusive; / = no result given; [ ] = dose if it differs, or a comment. Rows were chosen to be rich in hits. Some 7.3% of all compounds tested hit in one or more screens of this group. The call rests on the fitted dose curve; in most records, active means well fitted curve in the direction sought with a large enough effect; inconclusive means small, poorly fitted or top-dose-only effect, or another doubt; inactive means no such curve, though single readings can be large; an effect the other way counts as inactive or inconclusive.

SMILES | SMN2 splice enh | FLuc counter | KinaseGlo FLuc | Rab9 promoter act | ELG1 genotox | NPC1 promoter act
CCOC(=O)c1oc2cc(O)c(CC)cc2c(=O)c1-c1cscn1 | . | . | . | . | . | .
CC(=O)Nc1ccc(S(=O)(=O)N2CCC(n3c(C(F)(F)F)nc4cccnc43)CC2)cc1 | / | . | / | / | / | /
NC(=O)c1nn2c(C(F)(F)F)cc(-c3ccc(Br)cc3)nc2c1Cl | / | . | / | / | / | /
Cc1ccc(C(=O)C2CCNCC2)cc1 | . | . | . | . | . | .
CCOC(=O)Cn1c(=O)c2c(nc3n2CCN3c2ccc(CC)cc2)n(C)c1=O | / | 13µM | / | / | / | /
COc1ccc(C(=O)N=c2sc3c(C)ccc(OC)c3n2C)cc1OC | / | 2.7µM | / | 1.8µM | . | 1.6µM
Cc1ccc(C(=O)/C=C/Nc2cccc([N+](=O)[O-])c2)o1 | 14.1µM | 5.36µM | . | 3.16µM | ? | ?
Cc1cccc(C(=O)OCC(=O)N2CCc3ccccc3C2)c1O | / | / | / | / | . | /
O=C(Nc1cccc(C(F)(F)F)c1)c1cnn(-c2cccc(F)c2)c1C1CCNCC1 | / | . | / | / | / | /
O=C(CNc1ccc(F)cc1Cl)Nc1cccc(S(=O)(=O)N2CCCCC2)c1 | / | 10.7µM | / | . | . | .
O=C(Oc1ccccc1)n1c(=O)oc2ccc(Cl)cc21 | / | / | . | / | / | /
COc1cc(NC(=O)CCc2c(C)nn(-c3ccc(N4CCCCC4)nn3)c2C)cc(OC)c1OC | / | 19µM | / | / | / | /
CC(=O)Nc1nonc1-c1nnc(SCc2ccc(F)cc2)n1C | / | . | / | / | / | /
COc1cc(CNc2ccc(N3CCCC3)cc2)cc(Cl)c1OC | . | 9.5µM | . | . | . | .
CC(C)c1ccc(N=C2N=C(N)c3ccccc32)cc1 | / | 0.48µM | / | ? | ? | .
O=C(CSCc1ccccc1)N1CCN(c2cccc(C(F)(F)F)c2)CC1 | . | . | . | . | . | .
CC(=O)Nc1ncc(Cc2cccc(Cl)c2)s1 | / | . | . | . | . | .
Brc1ccc(-c2ccc(CNCc3ccccn3)o2)cc1 | / | 15µM | / | . | . | .
O=C(/C=C/c1ccccc1)c1ccccc1 | . | 2.39µM | . | . | ? | .
Cc1cnc(C(=O)Nc2ccc(N3CCCCC3)cc2)cn1 | 11.2µM | 7.57µM | . | 3.16µM | ? | 3.55µM
CCOC(=O)c1sc(=NC(=O)c2c(F)cccc2F)n(C)c1C | / | . | / | ? | ? | .
CCCCC/C=C\C/C=C\CCCCCCCC(=O)NCCCC(=O)O | . | / | . | / | / | /
O=C(Nc1ccc(Cl)cc1)Nc1ccccc1C(=O)O | 13µM | 0.48µM | 13µM | 0.45µM | ? | 0.35µM
O=C(NC1=NCCS1)c1ccc(OCC2CCCO2)cc1 (stereo unspecified) | 10µM | ? | . | 0.35µM | ? | 0.4µM
Cc1c(C(=O)OC2CCC(C)CC2)[nH]c2c1C(=O)CCC2 (stereo unspecified) | 2.5µM | 4.3µM | . | 0.45µM | 2.6µM | 0.5µM
SMILES | SMN2 splice enh | FLuc counter | KinaseGlo FLuc | Rab9 promoter act | ELG1 genotox | NPC1 promoter act
Cc1cccc(CC2C(=O)Nc3ccccc32)c1 (stereo unspecified) | / | . | / | / | / | /
CNS(=O)(=O)c1ccc(NC(=O)c2ccccn2)cc1 | 20µM | 15µM | . | 2.8µM | ? | ?
O=C(CCCCn1c(=O)c2ccccc2n(Cc2ccc(Cl)cc2)c1=O)NCc1ccccc1Cl | . | . | / | / | / | /
N/C(=N\OC(=O)CCC1CCCC1)c1ccncc1 | . | 13µM | . | .[1.84 µM] | . | .
C[C@@H](N)/C(N)=N/O | .[9.22 µM] | / | .[7.66 µM] | / | / | /
COc1ccc(-c2nc(C3CCCCC3)no2)cc1OC | . | 15µM | . | 2µM | ? | ?
O=C(c1cc(-c2ccccc2)on1)N1CCCC1 | 11.2µM | 9.53µM | . | 0.891µM | 1.64µM | 0.794µM
CC(Oc1ccc(Cl)cc1Cl)C(=O)OCn1nnc2ccccc2c1=O (stereo unspecified) | . | . | . | . | . | .
COc1cccc(C(=O)Nc2cnn(C(C)C)c2)c1 | / | ? | . | 2.5µM | ? | ?
CCN1CCN(Cc2ccc(NC(=O)c3cc(NC(=O)c4nccnc4N)cc(OC)c3)cc2C(F)(F)F)CC1 | / | 13µM | / | . | . | .
Cc1cc(C)c2sc(NC(=O)c3ccc([N+](=O)[O-])o3)nc2c1 | / | 13µM | / | . | . | .
COc1cc(/C=N/NC(=O)c2cc(C34CC5CC(CC(C5)C3)C4)[nH]n2)ccc1O | . | 13µM | . | . | ? | .
COC(=O)/C(=C1/Oc2cc(C)oc(=O)c2S1)C(F)(F)F | . | . | . | . | . | .
COc1ccc(C(=O)Nc2cc(OC)cc3cccnc23)cc1 | / | 7.57µM | / | .[1.84 µM] | . | .
O=C(Nc1cccc(-c2cn3cccnc3n2)c1)c1ccco1 | . | ? | . | . | . | .
COc1cc2c(cc1NC(=O)C(C)Sc1cccc[n+]1[O-])oc1ccccc12 (stereo unspecified) | 10µM | ? | . | ? | . | ?
COc1ccc(NC(=O)c2c(F)c(F)c(F)c(F)c2F)cc1Cl | ? | .[2.3 µM] | . | . | . | .
CC(C)Cc1ccc(-c2cc(=O)[nH][nH]2)cc1 | . | 17µM | . | . | . | .
Cc1ccc(OCc2ccc([N+](=O)[O-])cc2)c([N+](=O)[O-])n1 | / | . | / | . | . | .
Cc1ccc(OCCn2ncc3ccccc3c2=O)c(C)c1 | / | . | / | . | . | .
S=C(NCc1ccccn1)Nc1ccccc1Cl | ? | . | . | ? | . | .
O=C(N/N=C\c1ccc(Cl)s1)c1cccs1 | . | 17µM | . | ? | . | .
Cc1cnc(C(=O)Nc2nnc(C(C)C)s2)cn1 | 13µM | ? | . | 2.8µM | 9.2µM | 2.5µM
COc1ccccc1C(=O)NNC(=O)c1ccc(Cl)cc1 | / | 15µM | . | . | . | .
CCOc1cc(/C=C/c2cc(C(=O)O)c3ccccc3n2)ccc1OC | 22µM | 1.3µM | . | ? | ? | ?
SMILES | SMN2 splice enh | FLuc counter | KinaseGlo FLuc | Rab9 promoter act | ELG1 genotox | NPC1 promoter act
Cn1cc(/C=N/NC(=O)c2cccc([N+](=O)[O-])c2)c2ccccc21 | . | . | . | . | ? | .
COC(=O)c1sc2nc(CSc3nc4ccc(C)cc4[nH]3)[nH]c(=O)c2c1C | . | . | . | . | . | .
O=C(c1cc(COc2cccc(C(F)(F)F)c2)on1)N1C[C@H]2CC[C@H]1C2 | / | 15µM | / | 2.2µM | ? | 2.8µM
CC(=O)Nc1ccc(NC(=O)[C@@H]2CCCC[C@@H]2C(=O)O)cc1 | . | . | . | . | . | .
CCc1sc(C(=O)Nc2ccc(NC(C)=O)cc2)cc1C | . | . | . | . | ? | .
CCOC(=O)Nc1nnc(/C=C/c2ccc(OC)cc2)s1 | . | 13µM | . | . | . | .
CCCC(=O)N1c2ccccc2[C@@H](N(C(C)=O)c2ccccc2)C[C@H]1C | . | . | . | . | . | .
Cc1ccc(NCCC(=O)c2cccs2)cc1 | . | 21µM | . | 2.8µM | ? | ?

Screening results from PubChem BioAssay.
